Several values for one entry are separate records, joined by “and”; a condition that tells them apart may be missing. Equal values may be shown once. Unmarked numbers belong to inactive results. Records with an inconclusive call do not appear. Entries that show only a call come without a potency. Activity calls are given as the source filed them. Unless noted, the call rests on the fitted dose curve; in most records, active means well fitted curve in the direction sought with a large enough effect in the repeat runs; inconclusive means weak or mixed curves; inactive means no such curve, though single readings can be large; an effect the other way counts as inactive or inconclusive.
What was measured:
[1] = qHTS assay for small molecule agonists of the p53 signaling pathway (AID 651631; calls by dose curve; further: nearly all actives have a fitted effect of over 15% in size; further: potency means the concentration at half of the fitted maximal effect)
In short: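 Fluorescence intensity from cleaved LiveBLAzer B/G substrate (2 h, room temperature) served as the signal. Beforehand, HCT-116 reporter cells bearing p53 response elements were treated 16 h at 37 °C with DMSO-dissolved compounds.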

[2] = qHTS assay for small molecules that induce genotoxicity in human embryonic kidney cells expressing luciferase-tagged ATAD5 (AID 651632); further: nearly all actives have a fitted effect of over 15% in size; further: potency means the concentration at half of the fitted maximal effect
In short: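 HEK293T cells carrying a luciferase reporter tagged to ATAD5 were exposed to compound or DMSO vehicle for 16 hr at 37C, 5% CO2. Amplite was added, and after 30 min at room temperature luciferase activity was read as a marker of ATAD5 induction.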

[3] = qHTS assay for small molecules that induce genotoxicity in human embryonic kidney cells expressing luciferase-tagged ATAD5 - cell viability (AID 651634; calls by dose curve; further: nearly all actives have a fitted effect of over 25% in size; further: potency means the concentration at half of the fitted maximal effect)
In short: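 HEK293T cells expressing luciferase-tagged ATAD5 were exposed to compound or DMSO for 15.5 hr at 37C, 5% CO2. Viability was then read as live-cell protease activity by CellTiter-Fluor fluorescence after 30 min at 37C.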

[4] = qHTS assay for small molecule disruptors of the mitochondrial membrane potential (AID 720635); further: potency means the concentration at half of the fitted maximal effect
In short: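 HepG2 cells exposed to compound 1 hr at 37C, then Mito-MPS dye 30 min. Ratio read of aggregate (540/590 nm) versus monomer (490/535 nm) fluorescence.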

[5] = qHTS assay to test for compound auto fluorescence at 590 nm (red) in HepG2 cells (AID 720674)
In short: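 Fluorescence at 590 nm emission following 540 nm excitation was recorded from HepG2 wells one hour after compound transfer, with DMSO-only wells as vehicle and Rose Bengal sodium equivalency as the scale.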

[6] = qHTS assay to test for compound auto fluorescence at 535 nm (green) in HepG2 cells (AID 720675)
[7] = qHTS assay to test for compound auto fluorescence at 460 nm (blue) in HEK293 cells (AID 720678); further: potency means the concentration at half of the fitted maximal effect
In short: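 After cell attachment (4-5 hr, 37C), compounds were pinned onto HEK293 monolayers in 10% dialyzed FBS medium. The blue channel (405/460 nm) was read following overnight culture. Equivalency was calculated against triamterene.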

[8] = qHTS assay to test for compound auto fluorescence at 590 nm (red) in HEK293 cells (AID 720679)
In short: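 Plates of HEK293 cells (10% dialyzed FBS) are treated with 23 nL compound or DMSO vehicle after a 4-5 hr attachment period, incubated overnight at 37C, and read for red fluorescence at 540/590nm.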

[9] = qHTS assay to test for compound auto fluorescence at 535 nm (green) in HEK293 cells (AID 720680)
[10] = qHTS assay to test for compound auto fluorescence at 460 nm (blue) in HEK293 cell free culture (AID 720681); further: potency means the concentration at half of the fitted maximal effect
In short: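 Compounds were added to cell-free DMEM with 10% FBS and fluorescence read directly. The blue channel used 405 nm excitation and 460 nm emission, with triamterene as the reference fluorophore.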

[11] = qHTS assay to test for compound auto fluorescence at 535 nm (green) in HEK293 cell free culture (AID 720682)
In short: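 Intrinsic compound fluorescence is measured in culture medium containing 10% FBS, with excitation at 485 nm and detection at 535 nm, referenced to fluorescein.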

[12] = qHTS assay to test for compound auto fluorescence at 590 nm (red) in HEK293 cell free culture (AID 720683)
In short: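 Cell-free wells of DMEM with 10% FBS received compound, and intrinsic fluorescence was read at excitation/emission 540/590 nm. Values expressed as equivalence to Rose Bengal sodium.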

[13] = qHTS assay to test for compound auto fluorescence at 590 nm (red) in HepG2 cell free culture (AID 720684)
In short: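 Compounds are added to culture medium (MEM, 10% FBS) lacking cells, then fluorescence is read at excitation 540 nm, emission 590 nm, with Rose Bengal sodium as the equivalency standard.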

[14] = qHTS assay to test for compound auto fluorescence at 460 nm (blue) in HepG2 cell free culture (AID 720685); further: potency means the concentration at half of the fitted maximal effect
In short: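 Compound (23 nL) or DMSO pinned into cell-free MEM with 10% FBS; blue fluorescence read at 405/460 nm excitation/emission, expressed as auto-fluorescence equivalency to triamterene.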

[15] = qHTS assay to test for compound auto fluorescence at 535 nm (green) in HepG2 cell free culture (AID 720686)
[16] = qHTS assay to test for compound auto fluorescence at 460 nm (blue) in HepG2 cells (AID 720687); further: potency means the concentration at half of the fitted maximal effect
In short: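 HepG2 cells in MEM with 10% FBS, attached overnight at 37 C, were exposed to compound or DMSO for 1 hr at 37 C, 5% CO2. Blue fluorescence was read at 405/460 nm, with triamterene as reference fluorophore.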

[17] = qHTS assay for small molecule disruptors of the mitochondrial membrane potential - cell viability (AID 720634; calls by dose curve; further: nearly all actives have a fitted effect of over 20% in size; further: potency means the concentration at half of the fitted maximal effect)
In short: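 HepG2 cells seeded overnight at 37 C, then exposed to compound or DMSO for 1 hr at 37 C, 5% CO2. m-MPI dye added, then CellTiter-Glo for 30 min at room temperature; viability read as ATP luminescence.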

[18] = target: Glucocorticoid receptor (Homo sapiens) (UniProt P04150); assay: qHTS assay to identify small molecule agonists of the glucocorticoid receptor (GR) signaling pathway (AID 720691; active means well fitted activation curve with a large enough effect in the signal ratio in the repeat runs, not every such curve was filed as active; the % refers to the signal ratio; further: potency means the concentration at half of the fitted maximal effect); details: GR-bla HeLa, beta-lactamase reporter ratio, 18 h; activation: at 62.4 µM (top of the series)
Chain of Glucocorticoid receptor (Homo sapiens) (P04150 whole entry, looked up): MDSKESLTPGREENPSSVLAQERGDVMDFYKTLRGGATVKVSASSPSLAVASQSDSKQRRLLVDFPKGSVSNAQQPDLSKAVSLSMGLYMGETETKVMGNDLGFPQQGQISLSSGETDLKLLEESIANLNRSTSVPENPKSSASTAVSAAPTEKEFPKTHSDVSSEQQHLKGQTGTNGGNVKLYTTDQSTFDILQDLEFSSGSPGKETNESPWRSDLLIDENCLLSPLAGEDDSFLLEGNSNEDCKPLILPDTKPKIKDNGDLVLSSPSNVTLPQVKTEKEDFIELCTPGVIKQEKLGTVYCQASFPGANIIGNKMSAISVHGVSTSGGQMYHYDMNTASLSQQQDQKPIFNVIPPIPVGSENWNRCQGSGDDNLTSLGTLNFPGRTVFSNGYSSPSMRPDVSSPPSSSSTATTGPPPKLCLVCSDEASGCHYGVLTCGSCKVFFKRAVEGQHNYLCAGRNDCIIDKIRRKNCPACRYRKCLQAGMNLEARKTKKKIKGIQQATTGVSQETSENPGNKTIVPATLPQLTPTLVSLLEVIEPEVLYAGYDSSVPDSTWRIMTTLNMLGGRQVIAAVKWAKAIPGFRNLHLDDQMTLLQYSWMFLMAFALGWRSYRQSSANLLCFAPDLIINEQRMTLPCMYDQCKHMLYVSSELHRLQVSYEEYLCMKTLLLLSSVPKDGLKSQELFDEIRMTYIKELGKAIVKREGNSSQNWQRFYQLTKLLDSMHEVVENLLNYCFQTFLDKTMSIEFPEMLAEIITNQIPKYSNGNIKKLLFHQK
In short: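 GR-bla HeLa cells (beta-lactamase reporter under glucocorticoid response element) were plated 4 h at 37 C/5% CO2, given compounds in DMSO, and incubated 18 h at 37 C. LiveBLAzer B/G FRET substrate was added for 2 h at room temperature, then fluorescence intensity read.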

[19] = target: Glucocorticoid receptor (Homo sapiens) (UniProt P04150); assay: qHTS assay to identify small molecule antagonists of the glucocorticoid receptor (GR) signaling pathway (AID 720692; active means well fitted inhibition curve with a large enough effect in the signal ratio in the repeat runs, not every such curve was filed as active; the % refers to the signal ratio; further: potency means the concentration at half of the fitted maximal effect)
In short: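 GR-bla HeLa cells (beta-lactamase reporter under glucocorticoid response element) were pre-plated 4 h at 37 C, treated with compounds plus 5 nM dexamethasone (final) for 18 h, then read by LiveBLAzer B/G FRET fluorescence after 2 h.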

[20] = qHTS assay for small molecule agonists of the p53 signaling pathway - cell viability (AID 651633; calls by dose curve; further: nearly all actives have a fitted effect of over 30% in size; further: potency means the concentration at half of the fitted maximal effect)
In short: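 p53RE-bla cells were treated with compound for 16 hours at 37 C. Cytotoxicity was then measured as CellTiter-Glo luminescence after 30 min at room temperature.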
Tags describe the fitted curve by direction and shape or compound fluorescence and quenching.

| SMILES | Potency [1] | Potency [2] | Potency [3] | Potency [4] | Potency [5] | Potency [6] | Potency [7] | Potency [8] | outcome [9] | Potency [10] | outcome [11] | Potency [12] | Potency [13] | Potency [14] | Potency [15] | Potency [16] | Potency [17] | Potency [18] | Potency [19] | Potency [20] |
| --- | --- | --- | --- | --- | --- | --- | --- | --- | --- | --- | --- | --- | --- | --- | --- | --- | --- | --- | --- | --- |
| N=C1C=CC(=C(c2ccc(N)cc2)c2ccc(N)cc2)C=C1 | 68.6 µM (active) | inactive | 24.3 µM (active) | 61.1 nM (active) | inactive | inactive | inactive | inactive | inactive | inactive | inactive | inactive | inactive | inactive | inactive | inactive | – | – | – | – |
| O=C1Cc2cc(CCN3CCN(c4nsc5ccccc45)CC3)c(Cl)cc2N1 | inactive | inactive | – | inactive | inactive | inactive | inactive | inactive | inactive | inactive | inactive | inactive | inactive | inactive | inactive | inactive | inactive | 21.3 µM (active) | inactive | – |
| CC[C@H](c1ccc(O)cc1)[C@@H](CC)c1ccc(O)cc1 | 5.07 µM (active) and 13.7 µM (active) | inactive | inactive | 8.04 µM (active) and 9.69 µM (active) | inactive | inactive | inactive | – | inactive | inactive | inactive | inactive | inactive | inactive | inactive | inactive | – | inactive | – | – |
| Oc1cccc2cc3cccc(O)c3c(O)c12 | inactive | inactive | inactive | – | inactive | inactive | inactive | inactive | inactive | inactive | inactive | inactive | inactive | inactive | inactive | inactive | – | inactive | inactive | inactive |
| Nc1c2ccccc2nc2ccccc12 | 3.35 µM (active) and 1.91 µM (active) | inactive | – | 11.9 µM (active) and 4.27 µM (active) | inactive | inactive | 11.2 µM [fluorescent] (active) and 31.6 µM [fluorescent] (active) | inactive | inactive | 11.2 µM (active) and 15.8 µM (active) | inactive | inactive | inactive | 14.1 µM [fluorescent] (active) and 15.8 µM [fluorescent] (active) | inactive | 11.2 µM [fluorescent] (active) and 15.8 µM [fluorescent] (active) | inactive | – | – | inactive |
| O=C(O)c1cc(O)c2c(c1)C(=O)c1cccc(O)c1C2=O | 19.9 µM (active) | inactive | – | 2510 nM (active) | inactive | – | inactive | inactive | inactive | inactive | inactive | inactive | inactive | inactive | inactive | inactive | inactive | inactive | inactive | inactive |
| COCCCC/C(=N\OCCN)c1ccc(C(F)(F)F)cc1 | inactive | inactive | inactive | – | inactive | inactive | – | inactive | inactive | inactive | inactive | inactive | inactive | inactive | inactive | inactive | inactive | inactive | inactive | – |
| CC(C)(C)c1ccc(C(=O)O)cc1 | inactive | inactive | inactive | – | inactive | inactive | inactive | inactive | inactive | inactive | inactive | inactive | inactive | inactive | – | inactive | – | inactive | inactive | inactive |
| COc1cccc2c1C(=O)c1c(O)c3c(c(O)c1C2=O)C[C@@](O)(C(=O)CO)C[C@@H]3O[C@H]1C[C@H](N)[C@H](O[C@@H]2CCCCO2)[C@H](C)O1 | 1.88 µM (active) | 2.37 µM (active) | – | 699 nM (active) | – | – | inactive | – | inactive | inactive | inactive | – | – | inactive | – | inactive | inactive | 3.01 µM (active) | – | 8.41 µM (active) |
| CCCCCCCCCCCCCCCS(=O)(=O)Oc1ccccc1 | inactive | inactive | inactive | – | inactive | inactive | inactive | – | inactive | inactive | inactive | inactive | inactive | inactive | inactive | inactive | – | inactive | – | – |
| O=c1cc(-c2ccc(O)cc2)oc2cc(O)cc(O)c12 | 15.6 µM (active) and 43.3 µM (active) | 5.52 µM (active) and 4.86 µM (active) | – | 1.75 µM (active) and 1.37 µM (active) | inactive | inactive | inactive | inactive | inactive | inactive | inactive | inactive | inactive | inactive | inactive | inactive | 4.92 µM (active) | inactive | 27.9 µM (active) and 27.5 µM (active) | – |
| CSc1cnc(C)cn1 | inactive | inactive | – | inactive | inactive | inactive | inactive | inactive | inactive | inactive | inactive | inactive | inactive | inactive | inactive | inactive | inactive | inactive | – | inactive |
| O=c1[nH]cnc2nc[nH]c12 | inactive | inactive | inactive | inactive | inactive | inactive | inactive | inactive | inactive | inactive | inactive | inactive | inactive | inactive | – | inactive | inactive | – | – | – |

— PubChem BioAssay (Tox21)
